These results are taken from PubChem BioAssay (Tox21).

Records with an inconclusive call do not appear. Active and inactive are the calls of the source. Calls follow the shape of the dose curve; as a rule, active = well fitted curve in the direction sought with a large enough effect in the repeat runs; inconclusive = weak or mixed curves; inactive = no such curve, though single readings can be large; an effect the other way counts as inactive or inconclusive.

Assay [1] is described as follows: A CellTox Green Cytotoxicity Assay to monitor cytotoxicity in HepG2 cells - 8 hour (AID 1224890). Also: nearly all actives have a fitted effect of over 45% in size. The essentials:
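Continuous culture of HepG2 cells with a membrane-impermeant DNA dye; rising fluorescence marks dead cells. Compound exposure lasted up to 40 h at 37 C, with reads every 8 h from 0 h.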

Assay [2] in a line: qHTS assay to identify small molecule antagonists of the estrogen receptor alpha (ER-alpha) signaling pathway using the BG1 cell line in the presence of 0.1 nM 17-beta-estradiol - cell viability counter screen (AID 1259241). Also: nearly all actives have a fitted effect of over 40% in size. Put shortly:
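Cytotoxicity counter-screen: live-cell protease activity measured by fluorescence (30 min reagent step) in the same wells. Cells were VM7Luc4E2 with endogenous ER-alpha and ERE-driven luciferase, treated 22 hr at 37C alongside 0.1 nM 17beta-estradiol final.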
In general terms: qHTS replaces the single test concentration by a dilution series.

Assay [3] in a line: qHTS assay to identify small molecule antagonists of the androgen receptor (AR) signaling pathway using the MDA cell line in the presence of 0.5 nM R1881 - cell viability counter screen (AID 1259242). Also: nearly all actives have a fitted effect of over 45% in size. Also: potency is read from the fitted curve at half-maximal effect. Put shortly: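 Fluorescence from CellTiter-Fluor, which reports protease activity of live cells, was read 30 min after reagent addition to MDA-kb2 cells that had been incubated 16 hr with compound and 0.5 nM R1881.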

Assay [4] is described as follows: qHTS assay to identify small molecule HDAC inhibitors (AID 1259364). Also: top concentration of the series differs between compounds; nearly all actives have a fitted effect of over 45% in size. The essentials:
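Endogenous HDAC class I/II activity was measured in wild-type HCT-116 cells by HDAC-Glo luminescence after 2 h compound treatment.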

Assay [5] in a line: qHTS assay to identify small molecule HDAC inhibitors - cell viability counter screen (AID 1259365). Also: series mostly up to about 92 µM; nearly all actives have a fitted effect of over 50% in size. The essentials:
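CellTiter-Glo luminescence (30 min, room temperature) reported viability after a 2 h compound exposure at 37 C. Cells: wild-type HCT-116, 1,500 per well, seeded the night before.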

Assay [6] in a line: qHTS assay to identify small molecule agonists of the sonic hedgehog signaling (Shh) pathway - cell viability counter screen (AID 1259366). Also: nearly all actives have a fitted effect of over 50% in size. The essentials:
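Cytotoxicity counter screen: CellTiter-Fluor reagent added after 23 h compound exposure, then 1 h at 37C and fluorescence read. Cells were 3T3 Gli1-Luc, seeded 2,000 per well and dosed 4 h post-plating.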

Assay [7] concerns the target Androgen receptor (Homo sapiens) (UniProt P10275). The experiment in a line: qHTS assay to identify small molecule antagonists of the androgen receptor (AR) signaling pathway using the MDA cell line in the presence of 0.5 nM R1881 (AID 1259243). Also: nearly all actives have a fitted effect of over 50% in size. Also: potency is read from the fitted curve at half-maximal effect. Put shortly:
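Inhibition of R1881 (0.5 nM final) induced reporter signal was measured in human MDA-kb2 cells; note the MMTV promoter also responds to GR. Exposure lasted 16 hr at 37C.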

For assay [8], the target named is Estrogen receptor (Homo sapiens) (UniProt P03372). The experiment in a line: qHTS assay to identify small molecule antagonists of the estrogen receptor alpha (ER-alpha) signaling pathway using the BG1 cell line in the presence of 0.1 nM 17-beta-estradiol (AID 1259244). Also: nearly all actives have a fitted effect of over 50% in size. Also: potency is read from the fitted curve at half-maximal effect. Put shortly:
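Quantitative high-throughput screen in VM7Luc4E2 cells: compound plus 0.1 nM E2 (final), 22 h, 37C, 5% CO2; ONE-Glo added, 30 min room temperature, luminescence measured.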

The nature of assay [9]: qHTS assay to identify small molecule antagonists of the sonic hedgehog signaling (Shh) pathway - cell viability counter screen (AID 1259367). Also: nearly all actives have a fitted effect of over 55% in size. Also: potency is read from the fitted curve at half-maximal effect. The essentials:
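After a 4 hr settling period, 3T3 Gli1-Luc cells were treated with DMSO-dissolved chemicals and conditioned medium, kept 24 hr at 37C in 5% CO2, and assayed for viability by CellTiter-Fluor fluorescence following 1 hr reagent incubation.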

Sequence of Androgen receptor (Homo sapiens) (P10275 whole entry, looked up): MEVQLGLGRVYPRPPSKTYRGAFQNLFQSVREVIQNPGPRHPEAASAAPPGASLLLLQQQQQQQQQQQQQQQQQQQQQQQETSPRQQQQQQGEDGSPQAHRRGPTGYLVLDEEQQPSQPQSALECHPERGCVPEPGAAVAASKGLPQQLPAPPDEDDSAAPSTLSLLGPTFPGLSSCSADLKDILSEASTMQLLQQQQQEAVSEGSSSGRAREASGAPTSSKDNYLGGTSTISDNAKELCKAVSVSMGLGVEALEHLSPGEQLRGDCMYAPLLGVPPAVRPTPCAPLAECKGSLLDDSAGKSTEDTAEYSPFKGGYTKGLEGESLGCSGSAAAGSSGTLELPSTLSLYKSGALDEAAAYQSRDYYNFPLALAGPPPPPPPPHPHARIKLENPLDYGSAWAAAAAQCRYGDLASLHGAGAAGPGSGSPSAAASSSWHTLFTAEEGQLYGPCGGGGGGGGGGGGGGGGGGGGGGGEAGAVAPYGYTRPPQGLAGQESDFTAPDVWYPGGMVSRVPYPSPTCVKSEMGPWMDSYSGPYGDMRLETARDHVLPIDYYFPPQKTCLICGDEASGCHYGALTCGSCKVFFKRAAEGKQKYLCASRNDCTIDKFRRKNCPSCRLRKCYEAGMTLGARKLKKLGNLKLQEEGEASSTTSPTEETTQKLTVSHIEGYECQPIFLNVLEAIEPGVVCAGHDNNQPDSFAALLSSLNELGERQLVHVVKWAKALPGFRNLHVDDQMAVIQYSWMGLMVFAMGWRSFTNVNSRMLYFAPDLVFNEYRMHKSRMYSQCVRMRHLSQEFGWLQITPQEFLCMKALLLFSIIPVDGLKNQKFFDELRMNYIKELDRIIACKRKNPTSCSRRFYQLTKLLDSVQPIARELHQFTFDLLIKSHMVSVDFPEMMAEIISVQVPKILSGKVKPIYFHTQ
Sequence of Estrogen receptor (Homo sapiens) (P03372 whole entry, looked up): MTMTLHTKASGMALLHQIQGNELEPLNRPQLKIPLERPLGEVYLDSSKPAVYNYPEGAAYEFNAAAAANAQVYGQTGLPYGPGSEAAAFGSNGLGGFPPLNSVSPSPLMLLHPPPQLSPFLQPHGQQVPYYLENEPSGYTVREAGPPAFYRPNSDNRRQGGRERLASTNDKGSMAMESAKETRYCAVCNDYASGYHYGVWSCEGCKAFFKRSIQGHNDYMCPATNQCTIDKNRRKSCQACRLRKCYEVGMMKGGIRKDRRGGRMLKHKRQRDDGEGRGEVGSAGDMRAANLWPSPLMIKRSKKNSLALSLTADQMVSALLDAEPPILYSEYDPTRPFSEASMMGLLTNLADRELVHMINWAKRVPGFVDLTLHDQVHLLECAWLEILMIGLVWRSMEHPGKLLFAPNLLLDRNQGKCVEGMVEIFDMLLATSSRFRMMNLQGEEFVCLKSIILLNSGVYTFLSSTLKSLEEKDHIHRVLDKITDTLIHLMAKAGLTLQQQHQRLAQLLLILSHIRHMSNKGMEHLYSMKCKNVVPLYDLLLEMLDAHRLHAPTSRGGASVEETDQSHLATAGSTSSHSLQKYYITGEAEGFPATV

Take `CCCCN=C=O`: the Potency entry in [1], in assay [2], in assay [3], in assay [4], in [5] and in [6] was “inactive” each time.

`Oc1ccc(Cl)c(Cl)c1Cl`: the Potency entry in [1], in [2], in [3], in assay [4] and in [5] was “inactive” in each case.

`Cc1ccc(-c2c(Cl)nc(C#N)n2S(=O)(=O)N(C)C)cc1`: the Potency entry in assay [1], in assay [2] and in [5] was “inactive” each time. The Potency in [7] is 38.5 µM (active); in assay [8], 43.2 µM (active).

As for `O=Cc1ccc(Cl)cc1Cl`, the Potency entry in assay [1], in assay [2], in assay [3], in assay [4], in assay [5] and in [6] was “inactive” in each case. Moreover, in [9], the Potency entry is “inactive”.

With `C=CC(=O)OC`, the Potency result in assay [1], in [2], in assay [3], in assay [4], in assay [5] and in assay [6] was “inactive” throughout. Further, the Potency result in assay [9] is “inactive”.

Take `C=COC(C)=O`: the Potency entry in assay [1], in assay [2], in assay [3], in [4], in [5] and in [6] was “inactive” each time.

Consider `O=S(=O)(Cl)c1ccccc1`, for which the Potency result in assay [1], in [2], in [3], in assay [4], in assay [5] and in assay [6] was “inactive” each time. In assay [9], the Potency result was “inactive”.

`CCOC(=O)[C@]1(c2ccccc2)Oc2ccccc2[C@@H]1N`: the Potency entry in assay [1], in [2], in assay [3], in assay [4], in [5] and in assay [6] was “inactive” in each case. The Potency result in assay [9] is “inactive”.

Regarding `CC(C)(CCl)C(=O)Cl`, the Potency entry in [1], in assay [2], in assay [3], in assay [4], in [5] and in assay [6] was “inactive” throughout. Also, in [9], the Potency was 12.2 µM (active).

Consider `CCCC(Cn1cncn1)c1ccc(Cl)cc1Cl` (stereo not given), for which the Potency result in assay [1], in assay [2], in [3], in assay [4], in [5] and in assay [6] was “inactive” in each case.

As for `CCCCN(N=O)C(=N)N[N+](=O)[O-]`, the Potency result in assay [1], in assay [2], in assay [3], in assay [4], in [5] and in assay [6] was “inactive” throughout. Further, the Potency result in assay [9] is “inactive”.

For `CCC(Br)(CC)C(=O)NC(N)=O`, the Potency entry in [1], in [2], in assay [3], in [4], in [5] and in assay [6] was “inactive” in each case. Also, the Potency result in [9] was “inactive”.

As for `Clc1cccc2ccccc12`, the Potency entry in assay [1], in [2], in assay [3], in [4], in assay [5] and in [6] was “inactive” throughout. Besides, in assay [9], the Potency result was “inactive”.

In the case of `C/C=C/C=O`, the Potency entry in [1], in assay [2], in assay [3], in [4], in assay [5] and in assay [6] was “inactive” in each case.

Consider `C/C(=C\c1ccccc1)[N+](=O)[O-]`, for which the Potency result in assay [1], in assay [2], in assay [8], in assay [4] and in [5] was “inactive” in each case. Also, in [7], the Potency was 12.2 µM (active).

Take `CCOC(=O)CBr`: the Potency result in [1], in assay [2], in assay [3], in assay [4], in assay [5] and in assay [6] was “inactive” in each case. Besides, in assay [9], the Potency result was “inactive”.

Regarding `CO/N=C(/C(=O)OC)c1ccccc1COc1ccccc1C`, the Potency entry in assay [1], in assay [2], in assay [8], in assay [4], in assay [5] and in assay [9] was “inactive” each time. Further, the Potency in [7] is 17.2 µM (active).

For `CC1C(=O)C[C@]2(C(C)C)C[C@H]12` (stereo not given in full), the Potency result in assay [1], in assay [2], in assay [3], in assay [4], in assay [5] and in assay [9] was “inactive” in each case.

On to `Nc1nc(N)nc(N)n1`, for which the Potency result in assay [1], in assay [2], in assay [3], in assay [4], in [5] and in [6] was “inactive” in each case. Further, the Potency entry in assay [9] was “inactive”.

As for `O=[Se]=O`, the Potency result in assay [1], in assay [2], in assay [4], in assay [5], in [6] and in assay [9] was “inactive” throughout. For the same compound, the Potency in assay [3] was 12.1 µM (active).

For the compound `CC(C)O.CC(C)O.OCCN(CCO)CCO.OCCN(CCO)CCO.[Ti]`, the Potency entry in assay [1], in assay [2], in [3], in assay [4], in assay [5] and in assay [6] was “inactive” in each case. Besides, in assay [9], the Potency result is “inactive”.

For `Cc1cc(=O)[nH]o1`, the Potency entry in assay [1], in assay [3], in assay [7], in assay [8], in assay [4] and in [5] was “inactive” throughout. The Potency result in [6] and in assay [9] was “inactive” in each case.
